# High-throughput results as filed in PubChem BioAssay.
# Most compounds without a hit are left out; they make up all but 18% or so of the library.
# HepG2 tox: qHTS for Inhibitors of TGF-b: Cytotox Counterscreen. HepG2 CAGA-GFP viability, ATP luminescence, 18 h. Potency, µM (series often up to 46.1 µM), most hits filed as cytotoxic. actives 0.76% (n = 410,000)
#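 HepG2 CAGA-GFP cells (1000/well, DMEM with 1% FBS) received compound, then TGF-beta at 500 pg/mL final, and were incubated 18 hours at 37 degrees C. Viability was read by CellTiter-Glo luminescence. Media-only wells were set as complete cell-killing and DMSO as no toxicity.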
# DT40 TDP1 no CPT: qHTS for Inhibitors of human tyrosyl-DNA phosphodiesterase 1 (TDP1): qHTS in cells in absence of CPT; Potency, µM (top dose mostly 46.2 µM), actives largely listed as inhibitors; actives 15% (n = 420,000); DT40 Tdp1-/- hTDP1 cells, no CPT, ATP luminescence, 48 h; note: nearly all actives have a fitted effect of over 55% in size
#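 DT40 Tdp1-/-;hTDP1 cells, no CPT (DMSO vehicle only), 400 cells/well; compounds pin-transferred; ≥48 hr, 37 °C; CellTiter-Glo 30 min RT dark, luminescence read.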
# TDP1 cell CPT: qHTS for Inhibitors of human tyrosyl-DNA phosphodiesterase 1 (TDP1): qHTS in cells in presence of CPT; chicken DT40 Tdp1-/-;hTDP1 cells + 20 nM CPT, ATP luminescence, 48 h; Potency, µM (highest dose often 46.2 µM), actives largely listed as inhibitors; actives 12% (n = 420,000); note: nearly all actives have a fitted effect of over 55% in size
#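 Chicken DT40 Tdp1-/- cells complemented with human TDP1, 400 cells/well, exposed to compounds plus 20 nM camptothecin for at least 48 h at 37 C; viability read as ATP content by CellTiter-Glo luminescence.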
# IL1B secr inh: qHTS for Inhibitors of Inflammasome Signaling: IL-1-beta AlphaLISA Primary Screen. THP-1 LPS/ATP IL-1B secretion, AlphaLISA, 16 h; hits give low values. activity change, % at 57.5 µM. actives 4.7% (n = 360,000). AID 743279, 2014; in the data active = activity change below about -50%; inconclusive = mostly about -30% to -49%
#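 Secreted IL-1B measured by AlphaLISA bead assay after 16 h compound exposure of THP-1 cells; compounds (final up to 57.5 uM) added 1 h before LPS (250 ng/mL) and ATP (1.25 mM) stimulation; lower signal means less secretion.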
# TGFb SMAD3 inh: qHTS for Inhibitors of TGF-b; HepG2 CAGA-GFP TGF-b/SMAD3 reporter, GFP fluorescence, 18 h; TGF-beta stimulated, 500 pg/mL final; Potency, µM (series often up to 46.1 µM), most hits filed as inhibitors; actives 1.2% (n = 410,000); AID 588855, 2011; note: nearly all actives have a fitted effect of over 65% in size
#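 Per well, imaged GFP fluorescence of HEPG2 CAGA-GFP cells gives the signal; cells get compound, then TGF-beta (500 pg/mL final), 18 h at 37 degrees C; %Activity versus -TGF-beta and +DMSO controls.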
# TDP1 inh: qHTS Assay for Inhibitors of Tyrosyl-DNA Phosphodiesterase (TDP1); Tyrosyl-DNA phosphodiesterase 1 (Homo sapiens), Q9NUW8; recombinant TDP1, AlphaScreen DNA substrate cleavage; Potency, µM (series often up to 130 µM), most hits filed as inhibitors; actives 0.28% (n = 350,000); note: nearly all actives have a fitted effect of over 40% in size
# Target sequence (Q9NUW8 whole entry, looked up): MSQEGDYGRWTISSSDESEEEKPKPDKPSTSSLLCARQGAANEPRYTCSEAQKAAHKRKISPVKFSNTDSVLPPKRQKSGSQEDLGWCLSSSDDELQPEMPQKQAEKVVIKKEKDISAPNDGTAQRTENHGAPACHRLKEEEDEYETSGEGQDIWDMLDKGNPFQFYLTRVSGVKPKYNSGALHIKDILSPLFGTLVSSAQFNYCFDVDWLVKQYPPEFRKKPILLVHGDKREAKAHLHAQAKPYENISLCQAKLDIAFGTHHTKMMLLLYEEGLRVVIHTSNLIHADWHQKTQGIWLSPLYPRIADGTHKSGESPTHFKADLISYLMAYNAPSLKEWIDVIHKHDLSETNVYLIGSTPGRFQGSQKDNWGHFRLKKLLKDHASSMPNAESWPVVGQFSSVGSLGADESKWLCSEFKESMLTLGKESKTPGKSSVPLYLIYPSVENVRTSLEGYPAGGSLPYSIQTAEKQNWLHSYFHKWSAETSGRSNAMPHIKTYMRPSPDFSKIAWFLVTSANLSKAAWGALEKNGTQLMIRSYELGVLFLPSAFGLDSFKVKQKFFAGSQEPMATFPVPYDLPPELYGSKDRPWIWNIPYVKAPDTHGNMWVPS
#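 AlphaScreen read-out: signal falls as enzyme removes the 3' tyrosine-FITC from a 5'-biotinylated DNA oligo (15 nM, 5 min, RT). Enzyme was E. coli-made recombinant Tdp1 at 1 nM, exposed to compound for 15 min beforehand; beads 10 ug/ml, 10 min.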
# Hits are given with their value; n = inactive; u = inconclusive; x = not tested or not shown; [ ] = dose if it differs, or a comment. Unless noted, calls come from the whole dose curve; as a rule, active = well fitted curve in the direction sought with a large enough effect; inconclusive = small, poorly fitted or top-dose-only effect, or another doubt; inactive = no such curve, though single readings can be large; an effect the other way counts as inactive or inconclusive.
SMILES,HepG2 tox,DT40 TDP1 no CPT,TDP1 cell CPT,IL1B secr inh,TGFb SMAD3 inh,TDP1 inh
O=C(CCCn1c(=O)c2ccccc2n(CC(=O)NCc2ccco2)c1=O)NCc1ccco1,n,u,n,n,n,n
CC(=O)Nc1ccc(C(=O)COC(=O)c2ccco2)c(F)c1,n,n,n,n,n,n
NC(Cc1ccc(C(F)(F)F)cc1)c1csc(NC(=O)Nc2ccccc2Oc2ccccc2)n1 (centres undefined),10µM,18µM,u,-60,11µM,x
CCOC(=O)c1ccc(NC(=O)CSc2nc(-c3cccs3)cc(C(F)(F)F)c2C#N)cc1,n,n,u,x,n,n
CCOc1ncccc1C(=O)OCC(=O)Nc1nnc(-c2ccccc2)o1,n,23µM,u,n,n,n
CCOC(=O)/C(C#N)=C/c1cn(CCOc2ccc(OC)cc2)c2ccccc12,n,u,15µM,n,n,n
O=C(CC1N=C2c3ccccc3N=C(SCC(=O)Nc3ccc(F)cc3)N2C1=O)NCc1ccco1 (centres undefined),n,16µM,u,x,n,n
CNC(=O)N(c1ccccc1)c1ccccc1,n,n,n,n,n,n
COc1ccc2nc(NC(=O)c3cc(S(=O)(=O)N4CCOCC4)ccc3C)sc2c1,n,18µM,u,n,n,n
COc1ccccc1NS(=O)(=O)c1ccc2oc(SCc3ccc(F)cc3)nc2c1,n,16µM,16µM,n,n,n
CCCOc1ccc(/C=N/Nc2ccccn2)cc1OC,n,n,n,n,n,n
Cc1cc(-c2cc(C(=O)NCc3ccccc3)on2)nc(S(C)(=O)=O)n1,n,5.8µM,7.31µM,-102.7,u,n
CCOc1ccc(NC(=O)CCCc2nc(-c3cccc(OC)c3)no2)cc1,n,21µM,u,x,u,n
CCN1CCN(C(=O)c2cc(COc3ccc4ncccc4c3)on2)CC1,n,10.3µM,16.4µM,n,n,n
O=C1c2ccccc2-c2n[nH]c(=O)c3ccc(N4CCCCC4)c1c23,n,9.2µM,9.2µM,-94,n,n
Cn1cc(-c2nc3cncnc3n(CCN)c2=O)c2ccccc21,x,16.4µM,23.1µM,x,x,x
Cc1cccc(/C(N)=N/OC(=O)CCCc2ccccc2)c1,n,n,n,n,n,56µM
O=C1CCN(Cc2ccccc2)C=C1c1ccc(C(F)(F)F)cc1,n,u,u,n,n,n
O=C(Nc1nnc(-c2ccco2)o1)c1ccc(Cl)s1,n,16µM,21µM,n,n,n
Cc1ccc(NC(=O)c2cc(-c3ccc4c(c3)OCO4)on2)cc1,n,u,u,n,n,n
Cc1cc(C(=O)CN2C(=O)NC3(CCCc4ccccc43)C2=O)c(C)n1Cc1cccs1 (centres undefined),n,u,16.4µM,u,n,n
N#C/C(=C\c1cccnc1)C(=O)NC1CCCCC1,n,23µM,u,-78,n,n
